# Compounds with a hit are over-represented: about 10% of the library has one in this group of screens.
# HP1b chromo inh: HP1-beta chromodomain-methylated histone interaction inhibition | P83916 | AlphaScreen HP1-beta / biotin-H3K9me3 peptide binding | Potency, µM (highest dose often 114 µM), for inactives: at the top dose activity change, negative = inhibition, hits mostly inhibitors | 390,000 compounds, 0.56% hits; note: potency is the fitted concentration of half-maximal effect; nearly all actives have a fitted effect of over 70% in size
#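 HP1-beta protein (50 nM final) preincubated 30 min at room temperature with biotinylated H3(1-18)K9me3 peptide (50 nM) in PBS pH 7.4, 0.01% Tween-20, then compound added for 30 min. AlphaScreen streptavidin donor/nickel chelate acceptor beads (10 ug/mL final), 30 min dark, luminescence read.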
# G9a inh: G9a (human) methyltransferase inhibition; G9a H3K9 monomethylation, AlphaScreen, 2 h; 350,000 compounds, 8.8% hits; Potency, µM (titrated, usually from 102 µM), for inactives: at the top dose activity, negative = inhibition, most hits filed as inhibitors; AID 504332; note: potency is the fitted concentration of half-maximal effect; % is set by controls: 0 for no effect and ±100 for the full control effect; nearly all actives have a fitted effect of over 75% in size
#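 AlphaScreen detection with an anti-monomethyl H3K9 antibody quantified product after a 2 h room-temperature reaction containing 500 nM biotinylated H3K9 peptide, 20 µM SAM and 20 nM enzyme, which had been preincubated 15 min with compound.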
# BAZ2B inh: blocks human BAZ2B | Q9UIF8 | AlphaScreen BAZ2B-H3K14Ac peptide displacement | Potency, µM (doses to about 114 µM), without a hit: at the highest dose activity change, negative = inhibition, most hits filed as inhibitors | 360,000 compounds, 4.4% hits; note: potency is the fitted concentration of half-maximal effect; % is set by controls: 0 for no effect and ±100 for the full control effect; nearly all actives have a fitted effect of over 60% in size
#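 Inhibition is scored as reduced AlphaScreen emission. The BAZ2B/b-H3(5-23)K14Ac complex (50 nM each) in PBS pH 7.4, 0.01% Tween-20 meets compound (up to 110 uM) for 30 min at RT before bead addition.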
# CtBP-E1A inh: blocks the CtBP interaction with E1A; AID 651724; 340,000 compounds, 0.49% hits; AlphaScreen GST-E1A/His-CtBP binding, 1536-well; active compounds read low; activity change, % (no concentration beside the values); in the data active = activity change below about -65%; inconclusive = mostly about -30% to -63%; note: % is set by controls: 0 for no effect and ±100 for the full control effect
#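 In 5 uL wells, 23 nL compound meets equimolar GST-E1A and His-CtBP (5X stock 125 nM each) for 2 h, 37 °C. Beads (5X, 50 ug/mL) then 1 h, 37 °C, dark.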
# JMJD2A Tudor: JMJD2A Tudor domain (human) inhibition; O75164; AlphaScreen JMJD2A-Tudor / H3K4me3 peptide binding; Potency, µM (series often up to 114 µM), for inactives: at the top dose activity change, negative = inhibition, hits mostly inhibitors; 390,000 compounds, 4.4% hits; AID 504339; note: potency is the fitted concentration of half-maximal effect; % is set by controls: 0 for no effect and ±100 for the full control effect; nearly all actives have a fitted effect of over 50% in size
# Six1-Eya2 inh: blocks human Six1 binding to Eya2 | AlphaScreen GST-Six1/His-Eya2 binding, biochemical; active compounds read low | 360,000 compounds, 0.56% hits | activity change, % (no concentration beside the values) | AID 651725; in the data active = activity change below about -65%; inconclusive = mostly about -30% to -63%; note: % is set by controls: 0 for no effect and ±100 for the full control effect
#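 Compounds are tested against tagged Six1 and Eya2 proteins bridged by glutathione donor and nickel acceptor beads; after a one-hour incubation at 37 °C without light, AlphaScreen emission is recorded.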
# * = called active by the depositor; ? = inconclusive; / = no result given; ! = a repeat was not active; [ ] = remark or other dose. Unless noted, calls come from the whole dose curve; as a rule, active = well fitted inhibition curve with a large enough effect; inconclusive = small, poorly fitted or top-dose-only effect; inactive = no such curve, though single readings can be large or run the other way.
SMILES,HP1b chromo inh,G9a inh,BAZ2B inh,CtBP-E1A inh,JMJD2A Tudor,Six1-Eya2 inh
COc1ccc(NC(=O)N2CCC3(CC2)CCN(C(=O)Oc2ccccc2)CC3)cc1,/,12.8%[12.7 µM],/,/,/,/
Cc1cccc(N2C(=O)NC(=O)/C(=C/c3ccc(-c4ccc(C(=O)O)c(Cl)c4)o3)C2=O)c1,/,10µM*,-13.6%,/,/,/
Cc1cc(C)n(-c2ccc(NN=C(C#N)C#N)cc2)n1,1.8%,/,31.6µM*,/,?,0.7
CC(C)(C)[C@]1(O)C[C@@H]2OC(=O)CC23C(=O)O[C@@H]2OC(=O)[C@H](O)C231 (stereo partly drawn),/,29.2%[59 µM],/,/,/,/
O=C(Nc1ccccc1)N1CC2(CCN(C(=O)Oc3ccccc3)CC2)C1,/,-4.0%[12.7 µM],/,/,/,/
CCOC(=O)c1c(N)n(Cc2ccco2)c2nc3ccccc3nc12,33.8%,14.8%[59 µM],/,-11.1,-1.8%,-10.3
S=P(N1CCOCC1)(N1CC1)N1CC1,-7.4%,/,/,3.4,-18.2%,5.8
O=C1Nc2ccc(Cl)cc2C(c2ccccc2Cl)=NC1O (stereo not drawn),/,18.8%[59 µM],/,/,/,/
C[C@](N)(CCP(=O)(O)O)C(=O)O,-15.3%,14.1µM*!,?,-16.6,3.98µM*,5.7
O=C1NC(=O)N(c2ccc3c(c2)OCO3)C(=O)/C1=C\c1ccsc1,49.0%,/,-9.7%,9.1,6.0%,-3.1
CCCCn1c(O)c(C(C)=NCCc2ccccc2)c(=O)[nH]c1=O,18.8%,-19.7%[12.7 µM],2.5%,-0.1,2.1%,-2.2
O=C1NC(=O)N(c2ccccc2)C(=O)/C1=C\c1ccccc1[N+](=O)[O-],11.9%,28.2µM*,-7.8%,-0.9,-8.7%,-0.6
COc1ccc(C(=O)NCCn2cc(SC(C)c3ccccc3)c3ccccc32)cc1OC (stereo not drawn),11.8%,-39.1%[59 µM],?,/,-28.4%,/
CC1=C[C@@H]2c3cccc4[nH]cc(c34)C[C@H]2N(C)C1,1.3%[57 µM],44.7µM*,-25.7%,-25.6,-22.5%,?
COc1ccc2[nH]cc(CCN=C(NC(=O)c3ccccc3OC)Nc3nc(C)cc(C)n3)c2c1,-3.7%,?,25.1µM*,/,?,/
O=C1NC(=O)N(c2ccc(Cl)cc2)C(=O)/C1=C/c1coc2ccc(O)cc2c1=O,-1.3%,15.8µM*,-29.6%,-3.9,100µM*,-11.3
S=c1[nH]nc(-c2ccco2)n1/N=C/c1cccs1,-8.5%,1.26µM*,-32.9%,13.2,39.8µM*,0.4
CN(C)c1ccc(CN2CC=C(c3ccc(F)cc3)CC2)cc1,-37.7%,?,50.1µM*,?,50.1µM*,?
O=C1NC(=O)N(c2ccc3c(c2)OCO3)C(=O)/C1=C\c1ccc(-c2ccccc2C(=O)O)o1,?,10µM*,79.4µM*,-0.9,31.6µM*,-10.2
CCN(CC)c1ccc(/C=C2\C(=O)NC(=S)N(C)C2=O)o1,-8.2%,12.0%[12.7 µM],?,2.4,-26.4%,-0.7
Clc1ccc2[nH]c3c(c2c1)CCNC3,15.1%,79.4µM*,-25.5%,-15.0,-17.6%,-1.3
CCCc1nc2ccccc2c(=O)n1-c1ccc(OC)cc1,19.9%,16.3%[2.33 µM],-4.4%,-1.4,-4.0%,5.4
CCOc1ccc(N2C(=O)NC(=O)/C(=C\c3ccc(N4CCOCC4)cc3C)C2=O)cc1,61.6%,-14.3%[12.7 µM],?,0.0,-10.5%,17.6
O=C(NC(Cc1cnc[nH]1)C(=O)O)c1ccccc1 (stereo not drawn),13.9%,?,-12.3%,-1.6,-16.2%,2.9
O=Nc1c(O)c2ccccc2c2ccccc12,?,/,/,1.7,56.2µM*,-10.5
Cc1[nH]c2ccc(OC(F)(F)F)cc2c1CCNCc1cccc([N+](=O)[O-])c1,?,50.1µM*,50.1µM*,-16.3,7.08µM*,-21.4
C=CCN(C1=NCCN1)c1c(Cl)cccc1Cl,/,6.4%[59 µM],/,/,/,/

# Screening data as filed in PubChem.
